These results are taken from PubChem BioAssay (NCI).

The panel holds about 83,000 compounds, 20% with a hit somewhere; the sample as a whole holds those more often.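 Compound tested at a single concentration for 48 hours in 96-well plates; a percent growth value below 10 was scored as active.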 A number with no mark means an inactive call. The source made the active and inactive calls.

Some test systems named below: SK-MEL-2 melanoma; EKVX NSCLC; SN12C renal; UO-31 renal; TK-10 renal; ACHN renal; CAKI-1 renal; A498 renal; CCRF-CEM leukemia; MOLT-4 leukemia; SR leukemia; RPMI-8226 leukemia; OVCAR-8 ovarian; OVCAR-5 ovarian; OVCAR-4 ovarian; SK-OV-3 ovarian; OVCAR-3 ovarian; HS 578T breast; NCI/ADR-RES ovarian; IGROV1 ovarian.
Holding throughout (test): NCI-60 one-dose screen, 48 h (100 = growth as untreated, 0 = no growth, -100 = all killed)
Holding throughout (conditions): 10 µM

On to `CC(=O)Nc1ccc(CC[C@H]2CCC/C=C/[C@@H]3C[C@H](O)C[C@H]3[C@H](O)/C=C/C(=O)O2)cc1`, for which the growth with SK-MEL-2 melanoma was -28.6% (active); with EKVX NSCLC, 8.89% (active); with SN12C renal, 5.85% (active); in the test with UO-31 renal, 6.87% (active); with TK-10 renal, -45.5% (active); with ACHN renal it was 4.68% (active). Besides, the growth is 16% in the test with CAKI-1 renal; -32.9% (active) in the test on A498 renal; -4.29% (active) in the test on CCRF-CEM leukemia; -6.82% (active) with MOLT-4 leukemia; 3.92% (active) with SR leukemia; 3.69% (active) in the test with RPMI-8226 leukemia. The growth in the test with OVCAR-8 ovarian was 0.483% (active); in the test on OVCAR-5 ovarian, 23%; in the test on OVCAR-4 ovarian it was 18.4%; in the test with SK-OV-3 ovarian it was 29.8%; in the test with OVCAR-3 ovarian, 6.39% (active); in the test with HS 578T breast, 34.9%. Further, the growth with NCI/ADR-RES ovarian is 18.7%.

On to `COc1cc2c(cc1NC(=O)C(F)(F)F)-c1ccc(NC(=O)C(F)(F)F)cc1C2`, for which the growth was 105% with SK-MEL-2 melanoma; 104% with EKVX NSCLC; 86.8% in the test with SN12C renal; 102% in the test on UO-31 renal; 94.8% in the test on TK-10 renal; 62.9% in the test with ACHN renal. Also, the growth is 96.9% in the test on CAKI-1 renal; 97.7% with A498 renal; 97.6% in the test on CCRF-CEM leukemia; 105% in the test on MOLT-4 leukemia; 107% with SR leukemia; 103% with RPMI-8226 leukemia. For the same compound, the growth was 96.8% with OVCAR-8 ovarian; 99% in the test on OVCAR-5 ovarian; 54.7% with SK-OV-3 ovarian; 103% in the test with IGROV1 ovarian; 108% in the test with OVCAR-3 ovarian; 77.8% in the test on HS 578T breast. In the test with NCI/ADR-RES ovarian, the growth was 93.3%.

Consider `COc1cc(/C=C/c2cc(/C=C/c3ccc(O)c(OC)c3)nc(N)n2)ccc1O`, for which the growth was -21% (active) with SK-MEL-2 melanoma; 22.2% in the test with EKVX NSCLC; 22.1% in the test with SN12C renal; 3.16% (active) in the test on UO-31 renal; 21.4% in the test with TK-10 renal; 13.5% in the test with ACHN renal. The growth in the test on CAKI-1 renal was 19.2%; with A498 renal it was -56.9% (active); in the test with CCRF-CEM leukemia, 1.68% (active); with MOLT-4 leukemia, 4.17% (active); with SR leukemia it was -7.94% (active); in the test with RPMI-8226 leukemia, 2.88% (active). Besides, the growth is 9.33% (active) in the test on OVCAR-8 ovarian; 5.83% (active) in the test on OVCAR-5 ovarian; 18.3% in the test on OVCAR-4 ovarian; -17.4% (active) with SK-OV-3 ovarian; 3.42% (active) with IGROV1 ovarian; -7.57% (active) in the test with OVCAR-3 ovarian. In addition, the growth in the test on HS 578T breast is -0.999% (active); with NCI/ADR-RES ovarian it was 39.3%.

`COc1cc2c(cc1OC)C(C(CCCCCC(CCC(C)C)C1NCCc3cc(OC)c(OC)cc31)CCC(C)C)NCC2` (stereo not given): the growth is -91.9% (active) in the test on SK-MEL-2 melanoma; -74.4% (active) with EKVX NSCLC; -85.5% (active) with SN12C renal; -96.3% (active) with UO-31 renal; -97.2% (active) in the test on TK-10 renal; -100% (active) in the test with ACHN renal. Further, the growth is -84.7% (active) in the test with CAKI-1 renal; -59.6% (active) with A498 renal; -74.3% (active) with CCRF-CEM leukemia; 2.91% (active) with MOLT-4 leukemia; 12.1% in the test on SR leukemia; -57.1% (active) in the test with RPMI-8226 leukemia. Further, the growth with OVCAR-8 ovarian is -89.3% (active); in the test on OVCAR-5 ovarian it was -100% (active); in the test on OVCAR-4 ovarian, -100% (active); with SK-OV-3 ovarian, -99.5% (active); in the test on OVCAR-3 ovarian, -99.9% (active); with HS 578T breast, -41% (active). In addition, the growth in the test on NCI/ADR-RES ovarian is -95.9% (active).

In the case of `CC(=O)C1CCC2C3CC=C4CC(SC(=N)N)CCC4(C)C3CCC12C` (stereo not given), the growth was 32.3% in the test on SK-MEL-2 melanoma; 55.2% with EKVX NSCLC; 47.1% with SN12C renal; 63% in the test with UO-31 renal; 66.8% with TK-10 renal; 54.4% in the test on ACHN renal. In addition, the growth was 62.7% in the test with CAKI-1 renal; 78.3% in the test on A498 renal; 6.89% (active) in the test on CCRF-CEM leukemia; -5.72% (active) with MOLT-4 leukemia; -36% (active) with SR leukemia; -7.56% (active) in the test on RPMI-8226 leukemia. Besides, the growth is 30.8% in the test on OVCAR-8 ovarian; 80.4% in the test with OVCAR-5 ovarian; 50.1% in the test with OVCAR-4 ovarian; 75% with SK-OV-3 ovarian; 35.7% with IGROV1 ovarian; 63.1% with OVCAR-3 ovarian. The growth with HS 578T breast was 72.6%; in the test with NCI/ADR-RES ovarian it was 38.2%.

For `CC(=O)Nc1ccc(S(=O)(=O)c2ccnc3cc(Cl)ccc23)cc1`, the growth was 79.2% with SK-MEL-2 melanoma; 86.7% in the test with EKVX NSCLC; 81% with SN12C renal; 106% in the test with UO-31 renal; 82.3% with TK-10 renal; 69.3% with ACHN renal. The growth with CAKI-1 renal is 75.3%; in the test on A498 renal it was 95.9%; in the test on CCRF-CEM leukemia it was 52.9%; with MOLT-4 leukemia it was 68.8%; with SR leukemia, 83.3%; in the test on RPMI-8226 leukemia it was 72.1%. Also, the growth with OVCAR-8 ovarian is 73.3%; in the test with OVCAR-5 ovarian it was 100%; in the test with OVCAR-4 ovarian, 81.4%; with SK-OV-3 ovarian it was 88%; in the test on IGROV1 ovarian it was 98.2%; in the test with OVCAR-3 ovarian, 76%. Moreover, the figures for the growth in the test with HS 578T breast and in the test on NCI/ADR-RES ovarian were 85.2% and 77.3%, respectively.

As for `O=C(COc1cccc(/C=C2\CSc3ccc(Cl)cc3C2=O)c1)c1ccc(Cl)cc1`, the growth with SK-MEL-2 melanoma is 44.2%; in the test on EKVX NSCLC, 70.3%; with SN12C renal, 79.7%; in the test with UO-31 renal, -7.04% (active); in the test with TK-10 renal it was 127%; with ACHN renal, 81.7%. The growth with CAKI-1 renal is 61.2%; with A498 renal, 91.3%; in the test with CCRF-CEM leukemia, -26.1% (active); with MOLT-4 leukemia it was -12.1% (active); in the test with SR leukemia, -3.18% (active); with RPMI-8226 leukemia, -25.1% (active). Besides, the growth with OVCAR-8 ovarian is 66.9%; in the test on OVCAR-5 ovarian, 86.7%; in the test on OVCAR-4 ovarian, 75%; with SK-OV-3 ovarian it was 86.2%; in the test on OVCAR-3 ovarian, 90.3%; in the test on HS 578T breast it was 93%. Also, the growth with NCI/ADR-RES ovarian is 72.8%.

`COc1ccc(/C(C#N)=C/c2cccc(OC)c2OC)cc1`: the growth is 77.1% in the test on SK-MEL-2 melanoma; 99.9% with EKVX NSCLC; 89.8% in the test on SN12C renal; 78.1% in the test with UO-31 renal; 96.7% in the test with TK-10 renal; 99% in the test with ACHN renal. For the same compound, the growth was 74.7% with CAKI-1 renal; 87.2% in the test on A498 renal; 80.5% in the test on CCRF-CEM leukemia; 82.8% in the test with MOLT-4 leukemia; 41.2% in the test with SR leukemia; 91.1% in the test on RPMI-8226 leukemia. Further, the growth in the test with OVCAR-8 ovarian was 96%; with OVCAR-5 ovarian, 97.7%; in the test with OVCAR-4 ovarian it was 98.8%; in the test with SK-OV-3 ovarian, 96.2%; in the test on OVCAR-3 ovarian it was 94.2%; in the test on HS 578T breast, 91.6%. In the test on NCI/ADR-RES ovarian, the growth is 53.3%.
